Measurements: the supplement of paper PMC10849652
Targets with a hit are over-represented here; the source holds about 7,900 in all. About 0.6% of all pairs of compound and target were hits. Unmarked numbers belong to inactive results.

Chain of UniProt P51151 (P51151 whole entry, looked up): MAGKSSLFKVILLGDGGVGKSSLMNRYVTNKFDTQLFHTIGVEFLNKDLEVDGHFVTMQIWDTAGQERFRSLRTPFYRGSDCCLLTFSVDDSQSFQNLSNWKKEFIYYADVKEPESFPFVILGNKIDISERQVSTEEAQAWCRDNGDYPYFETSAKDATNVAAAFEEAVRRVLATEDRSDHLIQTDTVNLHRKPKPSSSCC
Chain of UniProt Q9UPN6 (Q9UPN6 whole entry, looked up): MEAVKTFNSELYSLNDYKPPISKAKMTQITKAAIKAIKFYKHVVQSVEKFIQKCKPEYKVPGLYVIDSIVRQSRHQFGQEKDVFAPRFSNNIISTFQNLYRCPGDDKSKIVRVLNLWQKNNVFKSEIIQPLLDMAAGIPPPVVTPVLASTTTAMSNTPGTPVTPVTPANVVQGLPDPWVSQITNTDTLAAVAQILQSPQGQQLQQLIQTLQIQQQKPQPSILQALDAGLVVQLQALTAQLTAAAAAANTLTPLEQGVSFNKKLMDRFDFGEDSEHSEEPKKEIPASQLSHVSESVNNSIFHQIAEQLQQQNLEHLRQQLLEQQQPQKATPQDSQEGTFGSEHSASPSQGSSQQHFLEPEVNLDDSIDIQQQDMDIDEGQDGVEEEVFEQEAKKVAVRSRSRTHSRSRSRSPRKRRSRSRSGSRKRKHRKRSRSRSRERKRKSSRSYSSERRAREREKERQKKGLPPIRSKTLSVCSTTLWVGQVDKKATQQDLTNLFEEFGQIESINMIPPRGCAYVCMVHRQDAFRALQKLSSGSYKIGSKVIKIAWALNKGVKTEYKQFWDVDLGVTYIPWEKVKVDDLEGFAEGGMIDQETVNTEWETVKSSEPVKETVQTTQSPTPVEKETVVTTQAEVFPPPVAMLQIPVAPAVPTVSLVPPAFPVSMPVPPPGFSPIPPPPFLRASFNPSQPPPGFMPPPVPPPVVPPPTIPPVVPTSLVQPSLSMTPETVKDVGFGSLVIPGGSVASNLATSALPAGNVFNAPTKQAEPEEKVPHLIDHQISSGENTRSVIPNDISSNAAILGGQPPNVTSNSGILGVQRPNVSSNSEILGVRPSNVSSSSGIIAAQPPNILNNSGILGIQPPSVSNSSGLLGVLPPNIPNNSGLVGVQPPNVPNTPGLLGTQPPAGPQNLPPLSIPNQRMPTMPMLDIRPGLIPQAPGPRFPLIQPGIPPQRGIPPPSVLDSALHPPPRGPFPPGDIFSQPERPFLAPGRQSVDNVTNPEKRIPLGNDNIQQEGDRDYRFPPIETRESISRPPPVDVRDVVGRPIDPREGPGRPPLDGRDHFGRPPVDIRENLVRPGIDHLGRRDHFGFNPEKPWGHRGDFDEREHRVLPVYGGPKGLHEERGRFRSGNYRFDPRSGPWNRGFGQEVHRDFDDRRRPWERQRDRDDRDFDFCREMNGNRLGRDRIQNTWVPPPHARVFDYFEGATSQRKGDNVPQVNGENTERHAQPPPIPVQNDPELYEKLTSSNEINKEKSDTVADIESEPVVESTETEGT
Chain of UniProt O00560 (O00560 whole entry, looked up): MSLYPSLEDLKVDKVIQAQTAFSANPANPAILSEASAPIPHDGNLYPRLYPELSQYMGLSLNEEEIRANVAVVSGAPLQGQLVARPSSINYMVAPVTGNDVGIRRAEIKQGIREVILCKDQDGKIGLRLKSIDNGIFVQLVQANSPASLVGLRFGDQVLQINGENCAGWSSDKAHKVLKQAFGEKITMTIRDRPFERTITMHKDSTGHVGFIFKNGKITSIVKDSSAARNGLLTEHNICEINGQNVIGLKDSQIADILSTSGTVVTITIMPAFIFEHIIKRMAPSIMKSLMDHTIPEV
Chain of UniProt P49756 (P49756 whole entry, looked up): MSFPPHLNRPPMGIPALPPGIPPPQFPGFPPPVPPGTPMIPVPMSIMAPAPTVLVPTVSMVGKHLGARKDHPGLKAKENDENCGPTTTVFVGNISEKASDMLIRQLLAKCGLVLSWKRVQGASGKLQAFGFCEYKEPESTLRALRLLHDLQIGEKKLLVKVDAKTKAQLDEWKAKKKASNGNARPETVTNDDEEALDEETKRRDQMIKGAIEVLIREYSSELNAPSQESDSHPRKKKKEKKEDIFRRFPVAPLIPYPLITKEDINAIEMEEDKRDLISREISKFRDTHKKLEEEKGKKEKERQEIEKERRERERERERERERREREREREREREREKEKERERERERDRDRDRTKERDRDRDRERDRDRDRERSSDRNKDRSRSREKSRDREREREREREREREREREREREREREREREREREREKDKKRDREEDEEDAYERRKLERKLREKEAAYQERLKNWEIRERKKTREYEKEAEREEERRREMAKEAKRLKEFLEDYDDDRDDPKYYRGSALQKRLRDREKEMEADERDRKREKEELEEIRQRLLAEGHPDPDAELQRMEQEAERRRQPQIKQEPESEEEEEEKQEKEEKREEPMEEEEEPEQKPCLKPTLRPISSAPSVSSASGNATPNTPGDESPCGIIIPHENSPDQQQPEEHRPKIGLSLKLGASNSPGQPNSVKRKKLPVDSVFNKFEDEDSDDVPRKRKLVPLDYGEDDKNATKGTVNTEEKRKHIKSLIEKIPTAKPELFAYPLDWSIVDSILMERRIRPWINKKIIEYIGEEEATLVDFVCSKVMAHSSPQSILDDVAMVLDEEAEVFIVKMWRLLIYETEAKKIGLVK
Chain of UniProt Q9H2X9 (Q9H2X9 whole entry, looked up): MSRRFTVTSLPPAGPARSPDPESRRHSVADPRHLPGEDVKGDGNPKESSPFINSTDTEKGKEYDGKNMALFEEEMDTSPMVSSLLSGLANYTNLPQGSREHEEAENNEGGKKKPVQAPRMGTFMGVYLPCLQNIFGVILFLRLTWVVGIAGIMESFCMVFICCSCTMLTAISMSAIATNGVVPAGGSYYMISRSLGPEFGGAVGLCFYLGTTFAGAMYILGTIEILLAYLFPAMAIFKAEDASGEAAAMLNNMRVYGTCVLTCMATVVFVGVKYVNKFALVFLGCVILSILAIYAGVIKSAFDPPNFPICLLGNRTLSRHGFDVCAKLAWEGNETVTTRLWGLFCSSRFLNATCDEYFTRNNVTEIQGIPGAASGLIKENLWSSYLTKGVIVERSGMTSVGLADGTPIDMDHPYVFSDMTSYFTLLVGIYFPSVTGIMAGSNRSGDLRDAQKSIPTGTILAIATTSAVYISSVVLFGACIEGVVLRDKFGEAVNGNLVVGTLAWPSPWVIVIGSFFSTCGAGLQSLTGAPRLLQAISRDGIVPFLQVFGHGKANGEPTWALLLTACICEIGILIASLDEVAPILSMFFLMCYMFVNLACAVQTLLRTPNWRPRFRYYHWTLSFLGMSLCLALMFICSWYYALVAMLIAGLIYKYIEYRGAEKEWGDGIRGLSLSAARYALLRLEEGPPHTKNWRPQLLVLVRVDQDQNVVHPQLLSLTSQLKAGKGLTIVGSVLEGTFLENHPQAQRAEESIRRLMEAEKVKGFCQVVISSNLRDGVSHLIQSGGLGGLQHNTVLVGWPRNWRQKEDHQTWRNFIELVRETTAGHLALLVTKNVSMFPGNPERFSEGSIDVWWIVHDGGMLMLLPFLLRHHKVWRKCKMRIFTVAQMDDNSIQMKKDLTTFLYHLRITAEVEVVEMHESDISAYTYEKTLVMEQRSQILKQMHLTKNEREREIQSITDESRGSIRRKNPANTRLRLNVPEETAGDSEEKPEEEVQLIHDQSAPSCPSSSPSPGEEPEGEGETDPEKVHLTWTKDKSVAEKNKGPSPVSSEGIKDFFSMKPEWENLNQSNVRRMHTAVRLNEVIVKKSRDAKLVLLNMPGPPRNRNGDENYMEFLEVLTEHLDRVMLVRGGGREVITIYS
Chain of UniProt P62070 (P62070 whole entry, looked up): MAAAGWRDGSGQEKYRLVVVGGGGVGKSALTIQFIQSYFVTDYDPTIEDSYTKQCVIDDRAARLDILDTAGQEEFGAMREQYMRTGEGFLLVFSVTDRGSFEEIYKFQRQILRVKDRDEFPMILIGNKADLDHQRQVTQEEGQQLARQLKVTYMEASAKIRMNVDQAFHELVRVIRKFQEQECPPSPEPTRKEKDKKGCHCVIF
Chain of UniProt Q8NBJ9 (Q8NBJ9 whole entry, looked up): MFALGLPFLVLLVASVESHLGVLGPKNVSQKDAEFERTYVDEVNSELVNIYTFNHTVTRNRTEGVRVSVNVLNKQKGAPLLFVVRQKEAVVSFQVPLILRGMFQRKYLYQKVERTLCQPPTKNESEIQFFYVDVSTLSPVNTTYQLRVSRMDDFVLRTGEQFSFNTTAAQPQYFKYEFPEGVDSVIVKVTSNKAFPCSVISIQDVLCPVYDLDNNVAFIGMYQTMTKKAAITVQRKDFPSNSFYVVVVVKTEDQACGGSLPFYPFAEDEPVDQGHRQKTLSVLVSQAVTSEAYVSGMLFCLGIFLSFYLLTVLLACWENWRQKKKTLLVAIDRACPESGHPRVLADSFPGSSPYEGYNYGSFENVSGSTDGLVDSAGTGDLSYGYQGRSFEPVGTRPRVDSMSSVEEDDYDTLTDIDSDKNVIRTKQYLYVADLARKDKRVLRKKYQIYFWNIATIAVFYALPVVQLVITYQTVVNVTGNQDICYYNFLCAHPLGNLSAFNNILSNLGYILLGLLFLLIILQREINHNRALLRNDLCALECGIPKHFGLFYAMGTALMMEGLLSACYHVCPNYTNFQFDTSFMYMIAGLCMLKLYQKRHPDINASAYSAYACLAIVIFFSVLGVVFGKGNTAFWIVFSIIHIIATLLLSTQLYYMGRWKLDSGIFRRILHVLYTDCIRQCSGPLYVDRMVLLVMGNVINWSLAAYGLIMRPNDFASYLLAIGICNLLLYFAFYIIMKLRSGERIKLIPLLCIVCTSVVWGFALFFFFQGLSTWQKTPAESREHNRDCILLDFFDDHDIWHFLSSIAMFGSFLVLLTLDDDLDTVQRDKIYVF
Chain of UniProt O00584 (O00584 whole entry, looked up): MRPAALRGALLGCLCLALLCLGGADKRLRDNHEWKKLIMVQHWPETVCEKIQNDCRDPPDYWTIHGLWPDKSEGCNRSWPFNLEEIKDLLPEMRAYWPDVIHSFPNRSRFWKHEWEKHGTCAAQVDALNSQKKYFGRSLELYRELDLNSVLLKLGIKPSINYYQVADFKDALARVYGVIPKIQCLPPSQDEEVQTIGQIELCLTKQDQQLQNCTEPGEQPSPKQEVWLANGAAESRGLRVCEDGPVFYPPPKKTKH

Each target was assayed with c1ccc([C@@H]2C[C@H]2NC2CCNCC2)cc1 (assay: log2 fold change, soluble protein after heating vs DMSO (PISA); higher = thermal stabilisation; K562 cells, 10 uM, 30 min; active = over 0.2 and 3.5 SD of the protein, either way, in both replicates (recomputed)).
Outline: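 Quantification of soluble protein used TMTpro 16plex LC-MS/MS, with channel sums equalised. Samples were the supernatant after 21,000xg for 90 min of pooled aliquots from K562 cells (2×10^6 cells/mL) treated with 10 μM compound for 30 min, heated for 3 min over 48°C-58°C, and extracted in PBS with 0.5% NP-40 at 4°C. Values, from duplicates, describe thermal stability against control samples on a log2 fold-change scale.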
RNF185 (UniProt Q96GF1) was tested, and the log2 fold change was -0.168. RPS19 (UniProt P39019) gave a log2 fold change of -0.002. Target ROCK1 (UniProt Q13464) has a log2 fold change of -0.015. For SCAF8 isoform 2 (UniProt Q9UPN6), the log2 fold change was 0.012. SACM1L (UniProt Q9NTJ5) was tested, and the log2 fold change was 0.006. For SCPEP1 (UniProt Q9HB40), the log2 fold change was -0.007. Work on RPS21 (UniProt P63220) yielded a log2 fold change of 0.02. Work on SFXN5 (UniProt Q8TD22) yielded a log2 fold change of -0.061. In the case of RBM4 (UniProt Q9BWF3), the log2 fold change is reported as 0.073. Target RNASET2 (UniProt O00584) has a log2 fold change of 0.012. In the case of SHCBP1 (UniProt Q8NEM2), the log2 fold change is reported as -0.056. RBM25 (UniProt P49756) was tested, and the log2 fold change was 0.112. SEPTIN5 (UniProt Q99719) was tested, and the log2 fold change was -0.016. Work on RNPEP (UniProt Q9H4A4) yielded a log2 fold change of -0.021. For SH3GLB2 (UniProt Q9NR46), the log2 fold change was -0.063. For SCD (UniProt O00767), the log2 fold change was 0.027. Target SEH1L isoform 1 (UniProt Q96EE3) has a log2 fold change of 0.017. With RAD50 isoform 2 (UniProt Q92878) the log2 fold change was 0.014. With RALGPS2 (UniProt Q86X27) the log2 fold change was -0.01. Work on SIRT2 (UniProt Q8IXJ6) yielded a log2 fold change of -0.016. SLC1A5 (UniProt Q15758) gave a log2 fold change of 0.022. Work on SDCBP (UniProt O00560) yielded a log2 fold change of -0.102. For RTN4IP1 (UniProt Q8WWV3), the log2 fold change was -0.108. Target RUFY1 (UniProt Q96T51) has a log2 fold change of -0.028. RAB9A (UniProt P51151) showed a log2 fold change of 0.001. RAC3 (UniProt P60763) showed a log2 fold change of -0.147. Work on SLC12A5 (UniProt Q9H2X9) yielded a log2 fold change of 0.055. With SH3GL1 (UniProt Q99961) the log2 fold change was -0.049. RBM27 (UniProt Q9P2N5) gave a log2 fold change of -0.01. RPS14 (UniProt P62263) was tested, and the log2 fold change was -0.036. For RPS6KA2 isoform 2 (UniProt Q15349), the log2 fold change was -0.02. With RIOK3 (UniProt O14730) the log2 fold change was 0.024. Target SIDT2 isoform 2 (UniProt Q8NBJ9) has a log2 fold change of 0.088. In the case of RRAS2 isoform 4 (UniProt P62070), the log2 fold change is reported as 0.011. With RAB3IL1 (UniProt E9PK89) the log2 fold change was -0.136. With RAP2C (UniProt Q9Y3L5) the log2 fold change was -0.011. For RAD50, A0A494C0Y7, the log2 fold change was 0.118. RNF220 (UniProt Q5VTB9) was tested, and the log2 fold change was 0.038. For RIPK1 (UniProt Q13546), the log2 fold change was -0.049. RPS13 (UniProt P62277) was tested, and the log2 fold change was 0.
